Results from PubChem BioAssay (NCATS).
Several values for one entry are separate records, joined by “and”; a condition that tells them apart may be missing. Identical values can stand only once. Records with an inconclusive call do not appear. Activity calls are given as the source filed them. Unless noted, calls follow the shape of the dose curve; as a rule, active = well fitted curve in the direction sought with a large enough effect; inconclusive = small, poorly fitted or top-dose-only effect, or another doubt; inactive = no such curve, though single readings can be large; an effect the other way counts as inactive or inconclusive.

Columns and labels:
[1] = qHTS assay for small molecule disruptors of the mitochondrial membrane potential - 1 hr assay (AID 651754; calls by dose curve; also: % is scaled to controls: 0 for no effect and ±100 for the full control effect; nearly all actives have a fitted effect of over 35% in size)
Procedure, shortened: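 Loss of mitochondrial potential shifts the cationic dye from red mitochondrial aggregates to green cytoplasmic monomers. Cells (HepG2) are treated with compound for 1 hr before a 30 min dye incubation at 37C.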

[2] = qHTS assay for small molecule disruptors of the mitochondrial membrane potential - 5 hr assay (AID 651755; calls by dose curve; also: % is scaled to controls: 0 for no effect and ±100 for the full control effect; nearly all actives have a fitted effect of over 40% in size)
Procedure, shortened: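 Seed HepG2 overnight, add compound, incubate 5 hr at 37C and 5% CO2, stain 30 min with Mito-MPS, then measure monomer (490/535 nm) and aggregate (540/590 nm) fluorescence.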

[3] = target: Tumor necrosis factor (Homo sapiens) (UniProt P01375); assay: qHTS assay to identify small molecules that stimulate Tumor Necrosis Factor-alpha (TNF-alpha) secretion (AID 651757; active = well fitted curve in the direction sought with a large enough effect in the signal ratio; the % refers to the signal ratio; also: 0% is about no effect)
Procedure, shortened: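 Human monocytic THP-1 cells are plated, treated with compound and held at 37 C for 17 hrs. Labeled anti-TNF-alpha antibody mixture is then added; after 3 hr at room temperature, TR-FRET signal reports secreted TNF-alpha.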

[4] = qHTS assay to identify small molecules that stimulate interleukin-8 (IL-8) secretion (AID 651758; active = well fitted activation curve with a large enough effect in the signal ratio; the % refers to the signal ratio; also: 0% is about no effect)
Procedure, shortened: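 Quantitative HTS in THP-1 monocytic cells at 2000 cells per well, with 16 hrs compound incubation at 37 C. IL-8 in the medium was then quantified by HTRF immunoassay, read after 1-3 hrs at room temperature.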

[5] = qHTS assay for environmental chemicals that activate the Aryl hydrocarbon Receptor (AhR) signaling pathway (AID 651777); settings: 1A2-DRE human hepatoma cells, luciferase, 24 h; activation: hits give high values; also: % of control where 0% means no effect; nearly all actives have a fitted effect of over 15% in size
Procedure, shortened: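 Luminescence read-out: One-Glo added for 30 min at RT after 24 hr compound treatment (37 C, 5% CO2) of human hepatoma cells expressing a DRE/CYP1A2 promoter–luciferase reporter; increased signal indicates AhR activation.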

[6] = target: Peroxisome proliferator-activated receptor alpha (Homo sapiens) (UniProt Q07869); assay: qHTS assay for small molecule agonists of the peroxisome proliferator-activated receptor alpha (PPARalpha) signaling pathway (AID 651778); settings: PathHunter PPARalpha complementation, chemiluminescence, 6 h; hits give high values; also: % of control where 0% means no effect
Procedure, shortened: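 Cells plated at 2,000/well and held overnight at 37 C, 5% CO2, then compound added by pin tool for 6 hr; after PathHunter detection reagent and 60 min at room temperature, chemiluminescence from enzyme complementation was read.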

[7] = target: Nuclear receptor ROR-gamma (Homo sapiens) (UniProt P51449); assay: qHTS assay for small molecule antagonists of the retinoid-related orphan receptor gamma (ROR-gamma) signaling pathway (AID 651802);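 also: CHO cells with doxycycline-induced ROR-gamma expression; series mostly up to about 92 µM; % is scaled to controls: 0 for no effect and ±100 for the full control effect; nearly all actives have a fitted effect of over 60% in size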
Procedure, shortened: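 Steps: cells dispensed; compound or DMSO transferred by pin tool; doxycycline added to induce the ROR response element-driven luciferase; plates held 16hr at 37C; ONE-Glo added and luminescence measured.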

[8] = qHTS assay for small molecule agonists of the antioxidant response element (ARE) signaling pathway measured by Nrf2-dependant transcriptional activity (AID 720636; active = well fitted curve in the direction sought with a large enough effect in the repeat runs; an effect the other way counts as inactive or inconclusive;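 also: HepG2 cells with an ARE-driven luciferase reporter; % of control where 0% means no effect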)
Procedure, shortened: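 HepG2 ARE-luc reporter line, 1% dialyzed FBS; 6 hr attachment at 37 C, compound pinned in, 16 hr at 37 C/5% CO2; ONE-Glo, 30 min RT, luminescence read.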

[9] = qHTS assay for small molecule antagonists of the retinoid-related orphan receptor gamma (ROR-gamma) signaling pathway - cell viability counter screen (AID 720652; active = well fitted curve in the direction sought with a large enough effect in the repeat runs; an effect the other way counts as inactive or inconclusive;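 also: CHO reporter cells with doxycycline-induced ROR-gamma expression; series mostly up to about 92 µM; compound exposure lasted 16 hr before ATP read; % is scaled to controls: 0 for no effect and ±100 for the full control effect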)
Procedure, shortened: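 Steps: seed CHO cells bearing TET-inducible ROR and ROR response element-luciferase; rest 5 hr at 37 C; add compound, then doxycycline; incubate 16 hr; add CellTiter-Glo and read luminescence as ATP-based viability.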

[10] = qHTS assay for cell viability of HEK293 cells (AID 743288); settings: ATP luminescence (CellTiter-Glo), 18 h, hits give low values; also: % is scaled to controls: 0 for no effect and ±100 for the full control effect; nearly all actives have a fitted effect of over 50% in size
Procedure, shortened: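 Viable-cell counts were inferred from luciferase-based ATP content in HEK293 cells seeded at 2,000/well, pre-incubated ≥5 h, then dosed with DMSO-solubilised compounds for 18 h at 37 C.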

[11] = qHTS assay for cell viability of the p53RE-bla HCT-116 cell line (AID 743292); also: % is scaled to controls: 0 for no effect and ±100 for the full control effect; nearly all actives have a fitted effect of over 55% in size
Procedure, shortened: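 Luminescent ATP quantitation (CellTiter-Glo) served as the viability read-out; reagent was added after 16 h compound exposure at 37 C and read after 30 min at room temperature. Cells: p53RE-bla HCT-116, 4,000 per well.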

[12] = target: Nuclear receptor subfamily 1 group I member 2 (Rattus norvegicus) (UniProt Q9R1A7); assay: qHTS assay for small molecule activators of the rat pregnane X receptor (rPXR) signaling pathway (AID 651751; call rule not given here; also: 0% is about no effect); settings: rPXR reporter cells, luciferase (One-Glo), 24 h
[13] = qHTS assay for small molecule activators of the human pregnane X receptor (PXR) signaling pathway (AID 720659; call rule not given here; also: 0% is about no effect)
[14] = qHTS assay for small molecule agonists of the antioxidant response element (ARE) signaling pathway measured by Nrf2-dependant transcriptional activity - cell viability counter screen (AID 720653; active = well fitted curve in the direction sought with a large enough effect in the repeat runs; an effect the other way counts as inactive or inconclusive; also: % is scaled to controls: 0 for no effect and ±100 for the full control effect); settings: ARE-bla HepG2 viability, CellTiter-Glo ATP luminescence, 16 h; hits give low values
Procedure, shortened: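 ARE-bla HepG2 cells (2,000/well) rested 5 hrs at 37C/5% CO2, then exposed to compounds in DMSO for 16 hrs. Viability was read in the same wells as intracellular ATP by luminescence, 30 min at room temperature after reagent addition.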

Chain of Peroxisome proliferator-activated receptor alpha (Homo sapiens) (Q07869 whole entry, looked up): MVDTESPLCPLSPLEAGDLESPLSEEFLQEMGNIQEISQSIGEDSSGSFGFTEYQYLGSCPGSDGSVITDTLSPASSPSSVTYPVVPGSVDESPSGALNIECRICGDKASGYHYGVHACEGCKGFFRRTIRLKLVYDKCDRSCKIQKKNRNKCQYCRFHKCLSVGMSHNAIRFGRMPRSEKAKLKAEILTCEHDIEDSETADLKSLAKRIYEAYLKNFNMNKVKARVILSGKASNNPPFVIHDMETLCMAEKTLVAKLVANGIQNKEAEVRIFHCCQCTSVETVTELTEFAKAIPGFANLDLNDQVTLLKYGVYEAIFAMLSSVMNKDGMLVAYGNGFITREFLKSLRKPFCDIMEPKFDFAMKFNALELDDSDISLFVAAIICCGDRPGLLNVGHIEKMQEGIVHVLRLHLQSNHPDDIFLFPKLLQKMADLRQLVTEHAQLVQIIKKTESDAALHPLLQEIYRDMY
Chain of Nuclear receptor ROR-gamma (Homo sapiens) (P51449 whole entry, looked up): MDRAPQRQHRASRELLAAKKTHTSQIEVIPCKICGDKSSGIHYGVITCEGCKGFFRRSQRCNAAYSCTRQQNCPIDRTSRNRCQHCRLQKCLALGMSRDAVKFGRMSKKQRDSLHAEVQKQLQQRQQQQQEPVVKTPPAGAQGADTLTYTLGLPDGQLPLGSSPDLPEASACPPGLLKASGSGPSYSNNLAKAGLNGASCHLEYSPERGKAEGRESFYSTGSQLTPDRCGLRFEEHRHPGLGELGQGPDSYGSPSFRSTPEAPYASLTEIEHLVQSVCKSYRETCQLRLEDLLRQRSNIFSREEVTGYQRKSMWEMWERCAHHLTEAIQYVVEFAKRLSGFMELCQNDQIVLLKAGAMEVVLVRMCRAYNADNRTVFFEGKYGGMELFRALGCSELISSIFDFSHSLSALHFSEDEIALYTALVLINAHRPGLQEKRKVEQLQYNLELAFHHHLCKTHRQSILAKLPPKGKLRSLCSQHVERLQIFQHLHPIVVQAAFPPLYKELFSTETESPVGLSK
Chain of Nuclear receptor subfamily 1 group I member 2 (Rattus norvegicus) (Q9R1A7 whole entry, looked up): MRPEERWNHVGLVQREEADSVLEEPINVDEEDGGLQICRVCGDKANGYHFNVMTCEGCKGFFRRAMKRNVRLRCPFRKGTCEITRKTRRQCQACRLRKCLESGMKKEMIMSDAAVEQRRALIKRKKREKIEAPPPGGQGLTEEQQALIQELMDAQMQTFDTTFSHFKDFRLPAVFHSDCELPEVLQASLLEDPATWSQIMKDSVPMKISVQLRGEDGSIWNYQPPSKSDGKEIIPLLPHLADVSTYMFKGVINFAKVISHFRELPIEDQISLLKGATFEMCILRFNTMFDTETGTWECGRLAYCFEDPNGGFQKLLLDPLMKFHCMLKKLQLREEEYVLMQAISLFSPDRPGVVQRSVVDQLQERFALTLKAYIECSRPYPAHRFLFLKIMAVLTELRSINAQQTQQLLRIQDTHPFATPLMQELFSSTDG
Chain of Tumor necrosis factor (Homo sapiens) (P01375 whole entry, looked up): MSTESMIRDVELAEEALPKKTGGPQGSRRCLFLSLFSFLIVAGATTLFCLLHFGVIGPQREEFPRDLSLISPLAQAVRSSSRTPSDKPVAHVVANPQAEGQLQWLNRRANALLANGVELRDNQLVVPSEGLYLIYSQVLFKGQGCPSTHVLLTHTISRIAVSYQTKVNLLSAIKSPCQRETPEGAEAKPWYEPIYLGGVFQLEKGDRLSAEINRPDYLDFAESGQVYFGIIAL

CC(=O)c1ccccc1[N+](=O)[O-]
inactive: Potency [1] | Potency [2] | Potency [3] | Potency [4] | activation [5] -0.15% | max response [6] -1% | Potency [7] | outcome [8] | Potency [9] | max response [10] 7.31% | Potency [11] | max response [12] 1.69% | outcome [13]

CC(C)N(C)C
inactive: Potency [1] | Potency [2] | Potency [3] | Potency [4] | activation [5] -0.41% | max response [6] -5.48% | Potency [7] | outcome [8] | Potency [9] | max response [14] 2.26% | max response [10] 6.47% | Potency [11] | max response [12] -2.95% | outcome [13]

C1CCCC1
inactive: Potency [1] | Potency [2] | Potency [3] | Potency [4] | activation [5] 0.0008% | max response [6] 5.92% | Potency [7] | outcome [8] | Potency [9] | max response [14] -4.11% | max response [10] 0.668% | Potency [11] | max response [12] -1.32% | outcome [13]

O=Cc1ccc(CO)o1
inactive: Potency [1] | Potency [2] | Potency [3] | Potency [4] | activation [5] -1.71% | max response [6] -3.35% | Potency [7] | outcome [8] | Potency [9] | max response [14] -0.711% | max response [10] 6.14% | Potency [11] | max response [12] 1.25% | outcome [13]

c1ccc(Oc2ccccc2)cc1
inactive: Potency [1] | Potency [2] | Potency [3] | Potency [4] | activation [5] -0.267% and -0.51% | max response [6] -7.64% and 0.0496% | Potency [7] | outcome [8] | Potency [9] | max response [14] 5.45% and -9.72% | max response [10] -1.32% and 1.9% | Potency [11] | max response [12] -0.536% and 5.2% | outcome [13]

Nc1cc(S(=O)(=O)O)ccc1O
inactive: Potency [1] | Potency [2] | Potency [3] | Potency [4] | activation [5] -0.613% | max response [6] -7.35% | Potency [7] | outcome [8] | Potency [9] | max response [14] 3.72% | max response [10] -1.98% | Potency [11] | max response [12] 3.88% | outcome [13]

CCOC(C)(C)C
inactive: Potency [1] | Potency [2] | Potency [3] | Potency [4] | activation [5] -0.13% | max response [6] -4.96% | Potency [7] | outcome [8] | Potency [9] | max response [14] -6.47% | max response [10] 9.83% | Potency [11] | max response [12] -4.12% | outcome [13]

O=C(O)c1ccccc1Cl
inactive: Potency [1] | Potency [2] | Potency [3] | Potency [4] | activation [5] -2.05% | max response [6] -0.83% | Potency [7] | outcome [8] | Potency [9] | max response [14] -0.91% | max response [10] -4.79% | Potency [11] | max response [12] 1.04% | outcome [13]

N#CC1(O)CCCCC1
inactive: Potency [1] | Potency [2] | Potency [3] | Potency [4] | activation [5] 2.1% | max response [6] -1.44% | Potency [7] | outcome [8] | Potency [9] | max response [14] 5.72% | max response [10] 1.77% | Potency [11] | max response [12] 2.59%

Cc1ccc(C)c(N)c1
inactive: Potency [1] | Potency [2] | Potency [3] | Potency [4] | activation [5] -0.892% | max response [6] 7.66% | Potency [7] | outcome [8] | Potency [9] | max response [10] -4.96% | Potency [11] | max response [12] -4.19% | outcome [13]

COC(=O)CCC(=O)OC
inactive: Potency [1] | Potency [2] | Potency [3] | Potency [4] | max response [6] 7.56% | Potency [7] | outcome [8] | Potency [9] | max response [14] -12.8% | max response [10] 2.75% | Potency [11] | max response [12] 1.71% | outcome [13]

Cc1cccc(C)c1
inactive: Potency [1] | Potency [2] | Potency [3] | Potency [4] | activation [5] 0.25% | max response [6] 1.06% | outcome [8] | max response [14] 7.38% | max response [10] 7.2% | Potency [11] | max response [12] -3.48% | outcome [13]

CCCCC=O
inactive: Potency [1] | Potency [2] | Potency [3] | Potency [4] | max response [6] -1.36% | Potency [7] | outcome [8] | Potency [9] | max response [10] -6.95% | Potency [11] | max response [12] -1.64% | outcome [13]

Nc1nc2ccccc2[nH]1
inactive: Potency [1] | Potency [2] | Potency [3] | Potency [4] | activation [5] 11.9% | max response [6] -2.62% | Potency [9] | max response [10] -5.2% | Potency [11] | max response [12] 10.8% | outcome [13]

Cc1cc(C(=O)O)ccc1[N+](=O)[O-]
inactive: Potency [1] | Potency [2] | Potency [3] | Potency [4] | activation [5] 1.35% | max response [6] -0.276% | outcome [8] | Potency [9] | max response [14] -1.45% | max response [10] -12% | Potency [11] | max response [12] -5.59% | outcome [13]

Oc1c(Cl)ccc(Cl)c1Cl
inactive: Potency [1] | Potency [2] | Potency [3] | Potency [4] | activation [5] -0.586% | max response [6] 6.63% | outcome [8] | Potency [9] | max response [14] 0.617% | max response [10] 4.44% | Potency [11] | max response [12] 0.125% | outcome [13]
